Compound activity (PubChem)
HepG2 viability – counter-screen for TGF-b inhibitors: cytotoxicity in HepG2 cells; actives 0.76% (n = 410,000); Potency, µM (titrated, usually from 46.1 µM), for the others: top-dose activity change, negative = cytotoxicity, hits mostly cytotoxic; HepG2 CAGA-GFP viability, ATP luminescence, 18 h
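HepG2 CAGA-GFP cells (1000/well, DMEM with 1% FBS) received compound, then TGF-beta at 500 pg/mL final, and were incubated 18 hours at 37 degrees C. Viability was read by CellTiter-Glo luminescence. Media-only wells were set as complete cell-killing and DMSO as no toxicity.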
RORg inh – ROR gamma (mouse) transcription inhibition; P51450; Drosophila S2 Gal4-RORgamma UAS-luciferase reporter, 20 h; Potency, µM (doses to about 53.6 µM), without a hit: at the highest dose activity change, negative = inhibition, actives largely listed as inhibitors; actives 5.4% (n = 310,000); AID 2551; further: on the % scale 0 is the no-effect control and ±100 the full control effect; nearly all actives have a fitted effect of over 60% in size
Target sequence (P51450 whole entry, looked up, the tested form may be a part): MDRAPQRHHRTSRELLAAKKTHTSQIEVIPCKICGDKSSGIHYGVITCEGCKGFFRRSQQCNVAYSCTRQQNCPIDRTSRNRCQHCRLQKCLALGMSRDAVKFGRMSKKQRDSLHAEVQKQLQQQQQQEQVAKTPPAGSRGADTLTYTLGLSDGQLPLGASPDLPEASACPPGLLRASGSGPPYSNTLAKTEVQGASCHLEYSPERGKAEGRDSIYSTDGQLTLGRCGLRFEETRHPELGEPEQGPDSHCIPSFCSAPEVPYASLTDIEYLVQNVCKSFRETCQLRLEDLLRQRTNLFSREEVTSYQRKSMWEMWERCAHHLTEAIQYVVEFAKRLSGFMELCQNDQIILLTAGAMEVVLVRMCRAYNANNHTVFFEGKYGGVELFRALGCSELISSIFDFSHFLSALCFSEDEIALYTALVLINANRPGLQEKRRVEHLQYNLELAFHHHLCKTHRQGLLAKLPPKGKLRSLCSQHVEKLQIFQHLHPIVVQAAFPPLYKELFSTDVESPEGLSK
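Schneider cells (Drosophila), stable Gal4 DBD–ROR gamma + UAS-luc; 1 hr cmpd preincubation; Cu2+ induction 700 uM final; 20 hr ambient; luminescence.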
S2 tox – cell viability loss in ATXN counter-screen; actives 0.49% (n = 400,000); S2 cells (HEK-293 line with an ATXN2-luciferase reporter) viability, CellTiter-Fluor protease fluorescence, 24 h; Potency, µM (doses to about 56.7 µM), usual class: cytotoxic; AID 651635; further: nearly all actives have a fitted effect of over 40% in size
TGFb inhibitor – TGF-b pathway inhibition; HepG2 CAGA-GFP TGF-b/SMAD3 reporter, GFP fluorescence, 18 h; TGF-beta stimulated, 500 pg/mL final; Potency, µM (titrated, usually from 46.1 µM), inactives show top-dose activity, negative = inhibition, most hits filed as inhibitors; actives 1.2% (n = 410,000); further: on the % scale 0 is the no-effect control and ±100 the full control effect; nearly all actives have a fitted effect of over 65% in size
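HEPG2 CAGA-GFP cells (1000/well, DMEM with 1% FBS) were pre-incubated 2 h at 37 degrees C, given compound by pin tool, then stimulated with TGF-beta at 500 pg/mL final for 18 h before per-cell GFP fluorescence imaging.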
ATXN2 expr inh – inhibitors of ATXN2 expression; actives 0.72% (n = 360,000); Potency, µM (titrated, usually from 57 µM), inactives show at the highest dose activity change, negative = inhibition, actives largely listed as inhibitors; AID 1745845; HEK-293 ATXN2-luciferase reporter, luminescence, 24 h; further: on the % scale 0 is the no-effect control and ±100 the full control effect; nearly all actives have a fitted effect of over 55% in size
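ATXN2-luciferase reporter cells (luciferase flanked by upstream and downstream ATXN2 gene portions) were treated 24 h at 37 °C with compounds at up to 57 uM. SteadyGlo luminescence gave expression; GF-AFC fluorescence gave viability.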
Gal4-VP16 FLuc – inhibits Gal4-VP16 luciferase reporter, ROR gamma counter-screen | Potency, µM (titrated, usually from 53.6 µM), inactives show top-dose activity, negative = inhibition, usual class: inhibitors | actives 3.5% (n = 310,000) | Drosophila S2 Gal4-VP16 UAS-luciferase, luminescence, 20 h;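 further: Gal4-VP16 expression switched on by copper sulfate through the metallothionein promoter; on the % scale 0 is the no-effect control and ±100 the full control effect; nearly all actives have a fitted effect of over 50% in size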
Active calls of the source: *; i = inactive; ? = inconclusive; nt = not tested or not shown; ! = repeats disagree; [ ] = another dose, or the depositor's remark. Rows were chosen to be rich in hits. Some 6.1% of all compounds tested hit in one or more screens of this group. The call rests on the fitted dose curve; in most records, active means well fitted curve in the direction sought with a large enough effect; inconclusive means small, poorly fitted or top-dose-only effect, or another doubt; inactive means no such curve, though single readings can be large; an effect the other way counts as inactive or inconclusive. Potency means the concentration at half of the fitted maximal effect.

SMILES	HepG2 viability	RORg inh	S2 tox	TGFb inhibitor	ATXN2 expr inh	Gal4-VP16 FLuc
CCN1CCN(CCNC(=O)c2ccc3c(c2)N(Cc2ccc(F)cc2)C(=O)/C(=C/c2ccccc2)S3)CC1	-185%	16µM*	?	?	?	?
CCC(Cn1nnc2ccccc2c1=O)NC(=O)Nc1ccccc1Cl (centres undefined)	-19%	nt	i	-22%	4%	nt
Cc1cc(N(C)C)cc(C)c1N=Nc1cc[n+]([O-])cc1	-47%	nt	11µM*	0%	nt	nt
COc1ccc2c(c1)O[C@@H](c1cccc(C(F)(F)F)c1)[C@H](OC(=O)Nc1cc(OC)c(OC)c(OC)c1)C2=O	nt	-6%	nt	nt	nt	-2%
Cc1cc(OCC(=O)NNC(=S)NC(=O)c2ccc(Br)o2)ccc1Cl	5%	7.9µM*	i	-30%	-17%	-21%
COc1cccc(/C=C2\CCc3ccccc3C2=O)c1	-36%	11µM*	?	?	nt	11µM*
Nc1ccccc1Nc1ccccc1	20µM*	13µM*	i	?	-2%	-12%
CCOC(=O)c1c(NC(=O)CSc2nnc(-c3ccccc3)o2)sc(C(C)=O)c1C	-1%	-33%	i	0%	-19%	3%
COc1ccc(-c2cc(-c3ccc4c(c3)NC(=O)CO4)nc3c2COc2ccc(C)cc2-3)cc1	2%	nt	i	5%	4%	nt
CC(O)(c1ccc(F)c(F)c1)c1nc(-c2ccc3ccccc3c2)cs1 (centres undefined)	-94%	nt	i	?	-35%	nt
CCNS(=O)(=O)c1ccc(CCC(=O)NC2CCCC2)cc1	0.1µM*	-8%	i	-7%	12%	-1%
Cc1cccc(-n2c(-c3ccco3)nc3c(cnn3-c3ccc(F)cc3)c2=O)c1	-22%	nt	i	?	-12%	nt
Fc1cc(F)c2ncc3c(-c4ccccc4)nn(-c4cccc(Cl)c4)c3c2c1	-8%	nt	i	1%	-3%	nt
CC(C=CC(=O)NO)=C[C@@H](C)C(=O)c1ccc(N(C)C)cc1	nt	nt	nt	nt	167%	nt
CCc1ccc(NC(=O)CSc2nc3c(sc4ccccc43)c(=O)n2CCCOC)cc1	6%	nt	i	0%	-5%	nt
Oc1ccc(/C=N/Nc2cc(N3CCOCC3)nc(N3CCOCC3)n2)cc1O	-25%	-1%	i	-13%	-20%	?
CCCNC(=O)CCn1c(-c2ccc(C)cc2)cc(C(=O)OCC)c1C	-11%	-4%	i	-24%	23%	0%
CSc1ccccc1CNc1nc(NCC2CC2)nc2ccsc12	11µM*	nt	14µM*	16µM*	?	nt
COc1cccc(C(=O)Nc2cc(S(=O)(=O)N3CCOCC3)ccc2N2CCOCC2)c1	-2%	nt	i	-2%	-4%	nt
COc1ccc(-c2csc(NC(=S)NC(=O)/C=C/c3ccco3)n2)cc1Br	0%	7.9µM*	i	-18%	?	?
C=C1CCC2C(C)(CO)C(O)CCC2(C)C1C/C=C1\C(=O)OCC1O (centres undefined)	nt	13µM*	nt	nt	nt	-22%
COc1ccc(C(=O)c2coc(-c3ccccc3C(=O)O)c2C(=O)O)cc1	5%	-7%	i	2%	3%	5%
c1ccc(Cn2c(-c3cncs3)nc3ccccc32)cc1	-17%	-26%	i	-19%	32%	20%
CCCCn1c(N)c(N(CCC(C)C)C(=O)c2ccc(-c3ccc([N+](=O)[O-])cc3)o2)c(=O)[nH]c1=O	6%	nt	nt	1%	14µM*	nt
Cc1ccccc1NC(=S)Nc1cccc2cnccc12	5%	10µM*	i	-10%	-14%	-11%
SMILES	HepG2 viability	RORg inh	S2 tox	TGFb inhibitor	ATXN2 expr inh	Gal4-VP16 FLuc
CCOC(=O)N1CCN([N+]([O-])=NOc2ccc([N+](=O)[O-])cc2C#N)CC1	nt	nt	nt	nt	8%	nt
OC(c1ccc2c(c1)CN(Cc1cccn1-c1ncccn1)CCO2)C1CCCCC1 (centres undefined)	nt	nt	i	nt	nt	nt
COc1ccc(-n2c(-c3ccc(Cl)cc3)cc3c2CC(C)(C)CC3=O)c(OC)c1	-50%	nt	?	18µM*	?	nt
COc1cc2c(cc1OC)CN(C(=O)CCNC(=O)c1ccc(Br)cc1)CC2	-5%	nt	i	0%	0%	nt
CCC1=NN2C(=N)/C(=C\c3cccn3-c3cccc(Cl)c3)C(=O)N=C2S1	-2%	11µM*	i	-7%	-15%	7%
CCNC(=S)NS(=O)(=O)c1ccc(Cl)cc1	2%	22µM*	i	-4%	2%	3%[0.365 µM]
S=C(NN=Cc1ccccn1)N(Cc1ccccn1)Cc1ccccn1	-21%	nt	?	?	7.9µM*	nt
CC1(C(=O)NNC(=S)NCc2ccco2)CC1(Cl)Cl (centres undefined)	-13%	8.9µM*	i	-28%	21%	-2%
Cc1ccc2nc(-c3ccccn3)c(Nc3ccc(F)cc3)n2c1	-14%	nt	?	0%	?	nt
O=S1(=O)N[C@@H](Cc2ccccc2)COc2cccc(N3CCN(Cc4ccccc4F)CC3)c21	nt	nt	28µM*	nt	?	nt
COc1cccc(N2CCN(C(=S)Nc3ccccc3OC)CC2)c1	1%	-15%	i	16%	-5%	6%
Cc1nc(NCc2cccc3c2OCO3)sc1-c1ccn(CC2CCCN(C)C2)n1 (centres undefined)	nt	nt	i	nt	nt	nt
O=C(O)CCCN1C(=O)/C(=C\C(Cl)=C\c2ccccc2)SC1=S	-23%	1.3µM*	?	?	?	1.6µM*
COc1ccccc1NC(=S)N1CCN(c2cccc(C)c2C)CC1	-36%	11µM*	i	?	?	11µM*
CN(Cc1ccccc1)Cc1nc2scc(-c3ccccc3)c2c(=O)[nH]1	-6%	3.2µM*	i	-12%	4%	?
N/C(=N/O)c1nc(N2CCCC2)nc(N2CCCC2)n1	-38%	nt	i	-14%	2%	nt
O=C(CCSc1ccccc1)Nc1ccc(S(=O)(=O)Nc2ncccn2)cc1	6%	5%	i	-23%	-16%	2%
CCOC(=O)c1c(-c2cccs2)csc1NC(=O)CN1CC(C)OC(C)C1 (centres undefined)	20µM*	-4%	i	?	-10%	6%
O=C(CSc1ccccn1)Nc1nonc1[N+](=O)[O-]	13µM*	5.6µM*	13µM*	11µM*	nt	5µM*
CCCCn1c(O)c(N=Nc2ccccc2O)c2ccccc21	-57%	nt	i	?	25%	nt
